About 79,000 compounds went through this panel and 15% of them were active in at least one assay; those are over-represented in the sample as a whole. No stated cut-off is given here; in the data, active means growth inhibition above about 70%; inactive means the rest.
Columns and labels:
[1] = NCI Yeast Anticancer Drug Screen. Data for the rad50 strain (AID 155);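 further: 0% = growth of vehicle-only cultures of the same strain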; conditions: S. cerevisiae rad50 strain growth inhibition; at 50.0 µM; stronger effect = higher value
Method in brief: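 Vehicle-treated cultures provide the reference for the growth inhibition reported for compound-exposed, repair-deficient yeast.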

[2] = NCI Yeast Anticancer Drug Screen. Data for the mec2-1 strain (AID 157); conditions: S. cerevisiae mec2-1 strain, at 50.0 µM, stronger effect = higher value
Method in brief: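 Vehicle-treated cultures served as reference for growth inhibition of compound-exposed mec2-1 yeast.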

[3] = NCI Yeast Anticancer Drug Screen. Data for the sgs1 mgt1 strain (AID 161);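 further: 0% = growth of cultures given vehicle only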; conditions: S. cerevisiae sgs1 mgt1 strain, at 50.0 µM, stronger effect = higher value
Method in brief: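 Inhibition of yeast growth, normalised to vehicle-treated controls, is reported for a strain bearing genetic alterations in DNA damage repair.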

[4] = NCI Yeast Anticancer Drug Screen. Data for the cln2 rad14 strain (AID 165);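 further: 0% = growth equal to vehicle treated cultures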; conditions: S. cerevisiae cln2 rad14 strain, at 50.0 µM, stronger effect = higher value
Method in brief: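 Each compound was tested on cln2 rad14 yeast. Inhibition of growth was calculated against vehicle-exposed controls.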

[5] = NCI Yeast Anticancer Drug Screen. Data for the bub3 strain (AID 167); conditions: S. cerevisiae bub3 mutant strain, at 50.0 µM, stronger effect = higher value
Method in brief: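 Mutant yeast screening strain plus compound; vehicle-treated cultures serve as the 0% inhibition reference.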

[6] = NCI Yeast Anticancer Drug Screen. Data for the mlh1 rad18 strain (AID 175); conditions: S. cerevisiae mlh1 rad18 strain growth inhibition; at 50.0 µM; stronger effect = higher value
Method in brief: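 Vehicle-treated cultures served as the reference for growth inhibition in a yeast strain carrying DNA damage repair alterations exposed to each compound.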

Measured: growth inhibition

CC(=O)Nc1cccc(OCOc2ccc([N+](=O)[O-])cc2)c1
inactive: [1] -4.65% | [2] 20.3% | [3] 30.4% | [4] -2.6% | [5] 22.6% | [6] 40.8%

CSc1nc(NC2OC(CO)C(O)C(O)C2O)c(C=O)c(=O)n1C (stereo unspecified)
inactive: [1] 10% | [2] -0.8% | [3] 10.3% | [4] 4% | [5] 2.45% | [6] 7.75%

O=C(NC(c1ccccc1)c1cccs1)c1cccs1 (stereo unspecified)
inactive: [1] -2.95% | [2] -4.45% | [3] 1.05% | [4] -38.4% | [5] 30.1% | [6] 3.95%

CNc1nc(N)nc(N)c1N1CCN(c2ccc(C(=O)O)cc2)CC1
inactive: [1] 13.3% | [2] -0.8% | [3] 19.8% | [4] 9.95% | [5] 17.2% | [6] 16.6%

CC1(C)CC([N+](C)(C)CCCCCC[N+](C)(C)C2CC(C)(C)N(O)C(C)(C)C2)CC(C)(C)N1O
inactive: [1] 3.6% | [2] 0.45% | [3] 14.9% | [4] -4.3% | [5] -3% | [6] 12.5%

Cc1[nH]c(C)c2ccc(=O)ccc12
inactive: [1] -51.4% | [2] -8.35% | [3] -16.6% | [4] -58.2% | [5] -2% | [6] -7.65%

CCCCCCCCCCCCCCCCCC(=O)OCC([N+](=O)[O-])([N+](=O)[O-])[N+](=O)[O-]
inactive: [1] -9.3% | [2] -1.3% | [3] -5.3% | [4] -19% | [5] -26.1% | [6] 1.9%

CCOC(=O)c1c(OC)ccc2ccccc12
inactive: [1] 13.3% | [2] 10.7% | [3] 4% | [4] -29.9% | [5] 21.6% | [6] 0.35%

OC1(C(O)(c2ccc(-c3ccccc3)cc2)c2ccc(-c3ccccc3)cc2)CCCCC1
inactive: [1] -11% | [2] -7.85% | [3] -34% | [4] -14.6% | [5] -26.4% | [6] -0.5%

O=C(CN1CCCCC1)NC(=O)c1ccccc1
inactive: [1] -8.8% | [2] -11.6% | [3] -7.8% | [4] -9.15% | [5] 0.65% | [6] -7.5%

O=C1CN(c2cccc(C(F)(F)F)c2)C(=O)CN1/N=C/c1ccc(O)c(O)c1
inactive: [1] 3.4% | [2] -0.1% | [3] -5.3% | [4] -2.3% | [5] 2.4% | [6] 27.6%

CC1=CC(=O)N(NC(N)=O)C1=O
inactive: [1] -11.4% | [2] -2.9% | [3] -9.5% | [4] -27.9% | [5] -16.4% | [6] 2.15%

CNC(=O)N(Cl)c1ccc(Cl)cc1
inactive: [1] 5.45% | [2] 12.9% | [3] 1.9% | [4] -26.6% | [5] 7.45% | [6] -0.25%

Cc1ccc(S(=O)(=O)Nc2ccccc2C(=O)c2ccc(C)c(C)c2)cc1
inactive: [1] 4.1% | [2] -7.15% | [3] -9.9% | [4] -41% | [5] -40.9% | [6] 23.9%

O=C(O)c1ccc(S(=O)(=O)c2cccc(Cl)c2)cc1
inactive: [1] 0.85% | [2] 7.8% | [3] 8.65% | [4] -18.7% | [5] -16.1% | [6] 6.45%

CC(=O)OC1C=C(C=O)C(O)(C=O)C2(C)CCCC(C)(C)C12 (stereo unspecified)
inactive: [1] -20.2% | [2] -29.5% | [3] -18.6% | [4] 7.95% | [5] 8.65% | [6] -17.6%

CC1=CC(=O)C2CC1C2(C)C (stereo unspecified)
inactive: [1] 6.55% | [2] -0.5% | [3] 0.5% | [4] 4.75% | [5] 4.6% | [6] -5.2%

Nc1ccc(-c2cc[cH-]c2)cc1.[Fe+2].c1cc[cH-]c1
inactive: [1] 8.2% | [2] 10.3% | [3] 10.8% | [4] 12.2% | [5] 21.4% | [6] 22.6%

NCCCNC/C=C/CNCCCN
inactive: [1] 25.8% | [2] -0.5% | [3] 2.7% | [4] 11.2% | [5] -0.8% | [6] -2.45%

CC(=O)OCCN(C)C
inactive: [1] 3.4% | [2] -1.85% | [3] -16% | [4] 8.5% | [5] -19.4% | [6] -10.4%

C=C(Cl)C(=O)O
inactive: [1] -11.3% | [2] -20.2% | [3] 18.9% | [4] -0.55% | [5] -25.4% | [6] -7.55%

Source: PubChem BioAssay (NCI)
